# Screening results from PubChem BioAssay.
# IMPase cell inh = membrane-permeable compound that blocks inositol monophosphatase; inhibition (IP1 accumulation), % at 46.1 µM; P97697; CHO-M1 cells, IP1 accumulation, HTRF TR-FRET ratio; AID 901; 120,000 tested, under 10 active; active means well fitted curve in the direction sought with a large enough effect in the signal ratio, not every such curve was filed as active; inconclusive means small, poorly fitted or top-dose-only effect, or a change in a side signal; inactive means no such curve, though single readings can be large or run the other way; the % refers to the signal ratio;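 further: cells stimulated with carbachol in lithium chloride buffer; plate controls were DMSO basal wells for no effect and reference inhibitor wells for full effect; higher means more IMPase inhibition seen as more IP1 and lower FRET ratio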
# Target sequence (P97697 whole entry, looked up): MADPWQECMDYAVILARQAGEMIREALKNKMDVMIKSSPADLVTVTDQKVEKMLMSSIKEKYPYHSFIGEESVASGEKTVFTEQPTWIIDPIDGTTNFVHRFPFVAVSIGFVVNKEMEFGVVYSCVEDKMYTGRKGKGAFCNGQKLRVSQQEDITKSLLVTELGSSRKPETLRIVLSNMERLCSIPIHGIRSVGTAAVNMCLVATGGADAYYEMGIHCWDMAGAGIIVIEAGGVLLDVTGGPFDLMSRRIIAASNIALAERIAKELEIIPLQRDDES
#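 The IP-One HTRF competitive assay in carbachol-stimulated CHO-M1 cells quantifies cellular IP1. Compounds spanned up to 46 uM final, and activity is expressed as AC50 from concentration-response fits of the ratio and donor data.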
# IMPase Li inh = IMPase inhibition in cells with lithium potentiation. hit rate 0.35% among 210,000. Potency, µM (series often up to 59.4 µM), for inactives: at the highest dose activity, negative = IMPase inhibition, usual class: inhibitors. AID 1457. CHO-M1 cells, IP1 TR-FRET (IP-One), carbachol + lithium;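 further: IP1 builds up when IMPase is blocked and the TR-FRET signal falls; potency means the concentration at half of the fitted maximal effect; plate controls were basal vehicle for no effect and high inhibitor control for full effect; nearly all actives have a fitted effect of over 50% in size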
#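 Test compounds were applied to CHO-M1 cells previously cultured for 16–30 h at 2000 per well. A small lithium amount accompanied them; after 30 min at 37C, IP1 was quantified by TR-FRET.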
# ALOX12 inhib = 12-hLO (ALOX12) enzyme inhibition; Potency, µM (titrated, usually from 57.1 µM), without a hit: at the highest dose activity change, negative = inhibition, hits mostly inhibitors; purified 12-hLO, xylenol orange hydroperoxide absorbance; hit rate 0.12% among 150,000; further: potency means the concentration at half of the fitted maximal effect; nearly all actives have a fitted effect of over 55% in size
#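 Hydroperoxide output read as Fe(III)-xylenol orange absorbance, 573-to-405 nm ratio, after 30 min reaction with 40 uM arachidonic acid. Enzyme: 150 nM purified human 12hLO, 15 min compound preincubation; 25 mM Hepes pH 7.0, room temperature.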
# PNC assembly inh = blocks assembly of the perinucleolar compartment. hit rate 3.1% among 140,000. activity change (PNC), negative = inhibition, % at 10 µM. PC3M PTB-GFP, PNC prevalence imaging, 16 h; stronger effect = lower value;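 active means readout at or below -70, meaning at least 70% loss of cells showing the perinucleolar compartment, a nuclear body marking cancer cells; inconclusive means readout between -30 and a set limit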;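 further: plate controls were DMSO wells for no effect and camptothecin positive control wells for full effect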
#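 PC3M cells stably expressing PTB-GFP, 750–1000 cells/well, treated 16 h at 37 °C with compound (23 nl of library stock), in duplicate. After paraformaldehyde fixation and Hoechst stain, imaged at 20x; PNC prevalence scored by image analysis.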
# ALDH1A1 inh = blocks purified human ALDH1A1 activity; hit rate 7.3% among 220,000; Potency, µM (titrated, usually from 75.3 µM), for the others: at the top dose activity, negative = inhibition, hits mostly inhibitors; Purified ALDH1A1, NADH fluorescence, propionaldehyde substrate; P00352; active means well fitted inhibition curve with a large enough effect, not every such curve was filed as active; inconclusive means small, poorly fitted or top-dose-only effect, or another doubt; inactive means no such curve, though single readings can be large or run the other way;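 further: potency means the concentration at half of the fitted maximal effect; plate controls were no enzyme wells and a reference inhibitor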
# HPGD block = inhibitors of human 15-hydroxyprostaglandin dehydrogenase (HPGD); purified HPGD, NADH fluorescence kinetic, PGE2 substrate; Potency, µM, for the others: at the top dose activity change, negative = inhibition, hits mostly inhibitors; hit rate 4.3% among 150,000; active means well fitted inhibition curve with a large enough effect, not every such curve was filed as active; inconclusive means small, poorly fitted or top-dose-only effect, or another doubt; inactive means no such curve, though single readings can be large or run the other way; further: potency means the concentration at half of the fitted maximal effect
# Target sequence (P15428 whole entry, looked up): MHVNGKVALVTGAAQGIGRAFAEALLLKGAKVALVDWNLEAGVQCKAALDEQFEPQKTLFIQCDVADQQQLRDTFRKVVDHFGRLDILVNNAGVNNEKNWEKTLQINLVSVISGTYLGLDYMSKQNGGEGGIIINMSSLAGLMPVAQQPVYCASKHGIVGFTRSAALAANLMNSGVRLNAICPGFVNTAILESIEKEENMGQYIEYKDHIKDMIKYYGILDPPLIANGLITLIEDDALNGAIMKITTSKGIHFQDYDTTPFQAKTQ
#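 20 nM HPGD preincubated 15 min at room temperature with compound in 50 mM Tris-HCl pH 8, 0.01% Tween 20. Started with 1 mM NAD+ and 30 uM prostaglandin E2; NADH fluorescence (360/450 nm) read 5 times over 30-s intervals, last minus first.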
# Starred values were filed as active, the others as inactive; ? = inconclusive; . = no result given; [ ] = dose if it differs, or a comment. This is a sample that favours compounds with a hit; in the whole collection about 11% have one here. Unless noted, the call rests on the fitted dose curve; in most records, active means well fitted curve in the direction sought with a large enough effect; inconclusive means small, poorly fitted or top-dose-only effect, or another doubt; inactive means no such curve, though single readings can be large; an effect the other way counts as inactive or inconclusive. Unless noted, on the % scale 0 is the no-effect control and ±100 the full control effect.
SMILES,IMPase cell inh,IMPase Li inh,ALOX12 inhib,PNC assembly inh,ALDH1A1 inh,HPGD block
Cc1ccc(C)c(N(CC(=O)NCCSCc2ccco2)S(C)(=O)=O)c1,-22,-4%[38.3 µM],-17%,41,3.5µM*,-14%
C[C@H](N)CCP(=O)(O)O,.,-9%,.,.,14%,.
CCN(CC(=O)Nc1ccc2c(c1)OCO2)Cc1nc2ccccc2c(=O)[nH]1,6,-4%[38.3 µM],-3%,23,?,-6%
COc1ccc(/C=N/NS(=O)(=O)c2ccc(F)cc2)cc1COc1cc(F)ccc1[N+](=O)[O-],.,2%,.,.,35µM*,.
Cc1ccc(CNc2nc3ccc(Cl)cc3n3nnnc23)cc1,3,.,.,.,.,.
COc1ccc(-c2c3c(=O)n(C)c(=O)n(C)c3cn2-c2ccccc2)cc1,-4,32%[38.3 µM],-2%,-91*,?,-12%
Cc1ccc(Oc2ccc(/C=N/O)cn2)cc1,1,8%[38.3 µM],2%,-25,-7%,-9%
[O-][n+]1c(CN2CCCCC2)nc2cccc3c2c1-c1ccccc1-3,.,1%,-9%[11.4 µM],.,1µM*,?
COc1ccc(-n2[nH]c3c4c(ncc3c2=O)CCCCC4)cc1,.,4%,0%[0.00818 µM],.,6%,-3%
Cc1nnsc1SCCNC(=O)c1c(F)cccc1F,-4[1.84 µM],16%[38.3 µM],0%,-82*,8%,-10%
C=CCOc1c(Br)cc(/C=N/O)cc1OCC,.,4%,-4%,-109*,14%,-5%
Cc1cc(C)cc(NC(=O)CN2CCN(c3ncccn3)CC2)c1,5,-5%[38.3 µM],3%,-9,?,-14%
CC#CCN(CC#CC)S(=O)(=O)c1ccc(S(=O)(=O)N2CCOCC2)cc1,1,0%[38.3 µM],2%,-105*,-11%,-7%
O=C(Nc1cccc(F)c1)C1CCN(c2nnnn2-c2ccccc2)CC1,7,0%[38.3 µM],-5%,?,22µM*,-10%
COc1cc2cc[n+]3cc4c(OC)c(OC)ccc4cc3c2cc1OC,.,41%,-10%,.,-2%,-24%
Cc1cc(/C=N/N2CCN(C)CC2)c(C)n1-c1ccccc1F,.,8%,.,.,11µM*,.
COC(=O)CN1C(=S)N(c2ccc(Cl)cc2)C(=O)C1CC(=O)Nc1ccc(Cl)cc1 (stereo not given),1,9%[38.3 µM],-6%,41,-5%,32µM*
CCCN1Cc2cccc(C(=O)Nc3ccc4c(c3)OCO4)c2C1=O,23,19%[38.3 µM],-10%,11,-13%,-11%
CC(=O)N1C2(C=CC1(C)C(=O)NCc1cc(F)cc(C(F)(F)F)c1)CCCCC2 (stereo not given),.,-6%,-2%,.,-7%,-14%
CC(C)(C)C(=O)NC(c1ccc(Cl)cc1)[C@]1(C)C[C@H]1C1CCCCC1 (stereo not given in full),.,-3%,-1%,.,?,-15%
Cc1ccc(NCc2ccccc2-c2nnc(-c3ccccc3Cl)o2)c(C)c1,1,.,.,.,.,.
NC1=NC(=O)/C(=C/c2cn(CCC(=O)O)nc2-c2ccc(Cl)cc2)S1,5,4%,-8%,4,25%,13µM*
COC(=O)c1c(-c2ccc(C)cc2)csc1NC(=O)c1c(-c2ccccc2)noc1C,13,2%,-3%,?,?,?
O=C(CN(Cc1ccccc1)S(=O)(=O)c1ccc(Br)cc1)NCc1ccco1,5,32%[38.3 µM],-2%,37,13µM*,-19%
CCC(C(=O)Nc1cc(Cl)c(OC)cc1OC)c1ccccc1 (stereo not given),.,16%,.,.,20µM*,.
SMILES,IMPase cell inh,IMPase Li inh,ALOX12 inhib,PNC assembly inh,ALDH1A1 inh,HPGD block
COc1ccc(S(=O)(=O)Oc2cccc(/C=N/N=C3/NC(=O)C(CC(=O)O)S3)c2)cc1 (stereo not given),.,-8%,.,.,8.9µM*,.
Cc1ccc(C(=O)NC=C(Cl)Cl)cc1,16,23%[38.3 µM],2%,?,-4%,28µM*
O=C(O)[C@H]1CCCNC1,-3,12%,3%,.,7%,6%
C=CCNC(=O)C(C(=O)OCC)C1CCCCC1 (stereo not given),11,3%,2%,40,?,1%
Cc1cc(/C=N/n2cnnc2)c(C)n1-c1cc(Cl)ccc1Cl,8,0%[38.3 µM],-3%,-11,22µM*,-24%
Cc1cc(NC(=O)c2ccc([N+](=O)[O-])o2)ccc1NC(=O)c1ccco1,.,13%,.,.,25µM*,.
CC(C)C[C@@H](N)C(=O)Nc1ccc2ccccc2c1,.,-15%,-1%[11.4 µM],.,4%[13.5 µM],-9%
Cc1ccc(-c2cn(-c3ccccc3)c(SCC(=O)NC3CCS(=O)(=O)C3)n2)cc1C (stereo not given),.,10%,-3%,-83*,14µM*,-11%
O=C(Cc1ccccc1)c1ccc2c(c1)OCCO2,.,5%,.,.,-7%,.
O=C(c1ccc2c(=O)n3c(nc2c1)CCCCC3)N1CCN(C(c2ccccc2)c2ccccc2)CC1,10,61%[38.3 µM],-4%,17,?,-3%
CCOC(=O)N1CCN(c2cc(NCCC(=O)O)c3c4c(onc24)-c2ccccc2C3=O)CC1,?,201%[38.3 µM],-13%,18,14µM*,-26%
O=C(c1cccc(F)c1)N1CCc2ccccc2C1,-7,26%[38.3 µM],4%,-1,14µM*,5µM*
COc1cc(C(=O)OCc2cc3ccccc3[nH]c2=O)cc(OC)c1OC,-5,?,1%,-100*,0%,-26%
COc1ccc(S(=O)(=O)N(CC(=O)N2CCN(c3ccccc3)CC2)c2ccccc2)cc1,14,24%[38.3 µM],-4%,-112*,-26%,-16%
O=C(c1ccc(Cl)nc1)N1CCc2ccccc2C1,-11,13%[38.3 µM],-9%,?,-1%,7.9µM*
COc1cc2c(cc1O)-c1ccccc1CN(C)C2,.,17%,.,.,-13%,-10%
Cc1ccc(C2CC(=O)n3nc(-c4cccc(C)c4)nc3S2)cc1 (stereo not given),-8,.,.,.,.,.
COc1ccccc1N1CCN(C(=O)c2ccc3c(=O)n(Cc4ccco4)c(=S)[nH]c3c2)CC1,12,9%[38.3 µM],-18%,?,?,-2%
c1csc(-c2nc3nc4ccccc4nc3n2Cc2ccc3c(c2)OCO3)c1,4,29%[38.3 µM],-8%,?,?,?
